What all share (type): functional
Experiment [1] has as its target Solute carrier family 2, facilitated glucose transporter member 1 (Homo sapiens) (UniProt P11166). The experiment can be described thus: ST_JUDE_LEISH: Cytotoxicity at 2uM final concentration against transgenic Leishmania Mexicana promastigotes LmGLUT1 that are glucose transport deficient and complemented with the human glucose transporter GLUT1. Activity is measured by DNA content using SYBR green in vitro.

Experiment [2] deals with Hexose transporter 1 (Plasmodium falciparum) (UniProt O97467). Put plainly: ST_JUDE_LEISH: Cytotoxicity at 2uM final concentration against transgenic Leishmania Mexicana promastigotes LmPfHT that are glucose transport deficient and complemented with the Plasmodium falciparum hexose transporter. Activity is measured by DNA content using SYBR green in vitro.
In experiment [3] the target is Glucose transporter (Leishmania mexicana) (UniProt O61059). Put plainly: ST_JUDE_LEISH: Cytotoxicity at 2uM final concentration against transgenic Leishmania Mexicana promastigotes LmGT2 that are glucose transport deficient and complemented with the L. Mexicana glucose transporter 2. Activity is measured by DNA content using SYBR green in vitro.

Solute carrier family 2, facilitated glucose transporter member 1 (Homo sapiens), sequence (P11166 whole entry): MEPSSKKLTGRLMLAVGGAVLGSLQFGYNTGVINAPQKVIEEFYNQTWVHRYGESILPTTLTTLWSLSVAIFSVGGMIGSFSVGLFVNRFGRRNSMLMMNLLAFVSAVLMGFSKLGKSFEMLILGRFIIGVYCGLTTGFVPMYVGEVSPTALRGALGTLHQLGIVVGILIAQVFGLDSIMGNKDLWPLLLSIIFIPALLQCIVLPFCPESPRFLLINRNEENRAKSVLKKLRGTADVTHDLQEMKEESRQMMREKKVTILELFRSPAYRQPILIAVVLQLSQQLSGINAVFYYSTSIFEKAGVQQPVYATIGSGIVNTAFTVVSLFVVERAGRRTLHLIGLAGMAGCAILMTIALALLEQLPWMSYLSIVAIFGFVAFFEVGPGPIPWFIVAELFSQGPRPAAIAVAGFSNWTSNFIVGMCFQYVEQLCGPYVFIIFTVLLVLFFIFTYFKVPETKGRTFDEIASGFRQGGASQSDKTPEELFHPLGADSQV

As for `CN1CCC(N2CCN(Cc3ccc(-c4ccc(-c5nc6ccccc6[nH]5)s4)cc3)CC2)CC1`, the values for the inhibition in experiment [1], in experiment [2] and in experiment [3] were 8.42%, 8.75% and 5.9%, respectively.
For `COc1cccc(NC(=O)c2cc(Br)cc(N3CCN(c4ccncc4)CC3)c2)c1`, in that order: 2.41%, 2.07% and 2.41%.
For the molecule `CC(C)CNCc1cccc(-c2ccccc2CN(C(=O)NCCc2ccccc2)C2CCN(Cc3ccccc3)CC2)c1`, the figures for the inhibition in experiment [1], in experiment [2] and in experiment [3] were 13.1%, 11.4% and 8.25%, respectively.
On to `CCN(CC)S(=O)(=O)c1ccc(C=CC(=O)Nc2cc(Cl)ccc2N2CCOCC2)cc1`, for which the inhibition in experiment [1] came to 6.36%; in experiment [2], 4.63%; in experiment [3], 5.02%.
As for `O=C(Cc1ccc(NC(=O)c2ccc(O)c(-c3cccc([N+](=O)[O-])c3)c2)cc1)NCCN1CCCCC1`, the inhibition in experiment [1] was -0.19%; in experiment [2] it was -1.26%; in experiment [3] it was -0.03%.
For the molecule `COC(=O)Nc1cc(C(F)(F)F)ccc1N1CCCC(NS(=O)(=O)c2ccc(C(C)(C)C)cc2)C1` (configuration not stated), the figures for the inhibition in experiment [1], in experiment [2] and in experiment [3] were 10%, 12.2% and 7.77%, respectively.
Regarding `Cc1ccc(F)c(CN2CCC(N3CC(c4ccccc4)(c4ccccc4)OC3=O)CC2)c1Cl`, the inhibition was 10.4% in experiment [1], 9.52% in experiment [2] and 9.68% in experiment [3].
For `CCCCOP(=O)(COc1ccc(CCN(CC(O)COc2cccc3[nH]c4ccccc4c23)CC(O)COc2cccc3[nH]c4ccccc4c23)cc1)C1CCCCC1` (configuration not stated), the inhibition came to 3.64% in experiment [1], 0.57% in experiment [2] and 0.82% in experiment [3].
For `CCc1cn2c3c(cc(C(=O)N[C@@H](Cc4cccc(F)c4)[C@H](O)CNC4CCCCC4)cc13)N(C)S(=O)(=O)CC2`, in that order: -0.36%, -1.06% and -0.81%.
`O=C(/C=C/c1ccc(Cl)c(Cl)c1)NCCCCCN1CCC(NC(=O)Nc2cccc(Cl)c2Cl)CC1`: the inhibition in experiment [1] is -2.33%; in experiment [2], -0.39%; in experiment [3] it was 6%.
For `CSC1=NC(C)(C)CC2(CC(c3cccc(C)c3)c3cc(Cl)c(O)cc3O2)N1` (configuration not stated), in that order: 0.95%, 1% and 0.47%.
For `O=C(/C=C/c1ccc(Cl)c(Cl)c1)NCCCCCN1CCC(NC(=O)c2ccc([N+](=O)[O-])cc2)CC1`, the inhibition in experiment [1] was determined as 12.2%; in experiment [2], 9.99%; in experiment [3], 9.31%.
Regarding `c1ccc(CN2CCC(NCc3ccc(-c4cncc5ccccc45)cc3)CC2)cc1`, the results for the inhibition in experiment [1], in experiment [2] and in experiment [3] were 0.33%, -2.18% and 3.84%, respectively.
For `COc1ccc(-c2ccc(Nc3cccc(S(=O)(=O)CCN4CCC(CCN(C)C)CC4)c3)nc2)cn1`, the inhibition was -2.17% in experiment [1], -1.68% in experiment [2] and 1.63% in experiment [3].
For `CC(C)CC(=O)N1CCNC[C@@H]1C(=O)NC1CC1`, in that order: 1.66%, 1.41% and -0.37%.
For `O=C1c2ccccc2C(=O)N1CCOc1c(Br)cc(Br)cc1CNCCCNc1cc(=O)c2ccccc2[nH]1` the same measures were 2.28%, 1.96% and 3.03%.
`C#CCCC(=O)Nc1cccc(-c2cccc(-c3nc4cccc(C)c4[nH]3)c2)c1`: the results for the inhibition in experiment [1], in experiment [2] and in experiment [3] were 3.2%, 1.23% and -1.87%, respectively.
Consider `O=c1cc(NCCCCNCc2cccc(C(F)(F)F)c2)[nH]c2ccccc12`, for which the inhibition was determined as 9.62% in experiment [1], 7.88% in experiment [2] and 5.78% in experiment [3].
Regarding `COc1ccccc1OCCN(CC(O)COc1cccc2[nH]c3ccccc3c12)CC(O)COc1cccc2[nH]c3ccccc3c12` (configuration not stated), the figures for the inhibition in experiment [1], in experiment [2] and in experiment [3] were 3.01%, 2.43% and 2.35%, respectively.
